Bioassay records deposited in PubChem by several laboratories.
DUSP3 inh: DUSP3 (human) phosphatase inhibition | actives 0.52% (n = 290,000) | inhibition, % at 13.3 µM | recombinant VHR phosphatase, pNPP absorbance; in the data active = inhibition above about 50%
Target sequence (P51452 whole entry, looked up): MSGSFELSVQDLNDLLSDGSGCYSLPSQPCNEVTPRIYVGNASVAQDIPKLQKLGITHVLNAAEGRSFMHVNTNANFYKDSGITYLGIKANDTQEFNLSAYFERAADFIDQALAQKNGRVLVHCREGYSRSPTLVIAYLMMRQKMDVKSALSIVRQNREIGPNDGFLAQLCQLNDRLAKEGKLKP
PfHsp40 rescue: rescue of PfHsp40-mediated yeast toxicity | S. cerevisiae expressing PfHsp40, growth rescue, ATP luminescence | growth rescue, % at 12.5 µM | actives 0.68% (n = 340,000); in the data active = growth rescue above about 28%, passing the limit was not always enough;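 note: yeast W303a lacking pdr1 and pdr3 grown in galactose medium; growth measured after three days at 30 °C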
Sa ugtP lethal: kills S. aureus RN4220 lacking UgtP; S. aureus RN4220 ugtP deletion, OD600 growth, 16 h; growth inhibition, % (no concentration beside the values); actives 0.54% (n = 330,000); in the data active = growth inhibition above about 68%;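 note: plate controls were untreated wells for no effect and antibiotic for full effect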
PrPC surface inh: inhibitors of human cell surface prion protein PrPC; TR-FRET read-out; inhibition, % at 13.8 µM; P04156; AID 720596; actives 0.43% (n = 370,000); in the data active = inhibition above about 24%; note: 0% = median of the test wells and 100% = reference compound wells
RN4220 kill: S. aureus RN4220 growth inhibition | OD600, 16 h | inhibition, % (test concentration not listed) | actives 0.33% (n = 330,000) | AID 1259311; in the data active = inhibition above about 85%;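 note: plate controls were untreated cells for no effect and reference antibiotic for full effect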
Starred values were filed as active, the others as inactive; . = no result shown. Only some compounds are listed: those with a hit (about 1.8% of all), similar ones and a draw of the others.

SMILES | DUSP3 inh | PfHsp40 rescue | Sa ugtP lethal | PrPC surface inh | RN4220 kill
Cc1nn(C(C)(C)C)c(OC(=O)c2cccs2)c1S(=O)(=O)c1ccccc1 | 28.0 | 66.8* | 11.5 | -4.2 | 0.3
CCCCN1C(=S)NCC1C(C)CC (centres undefined) | . | . | -9.7 | . | 3.1
CS(=O)(=O)c1ccc(-n2nnc3ccccc32)c([N+](=O)[O-])c1 | 33.9 | 0.5 | 1.1 | -29.5 | 6.3
CCn1ncc(C=NNC(=O)c2ccc3c(c2)OCO3)c1C | . | . | 8.3 | . | 2.4
CC(=O)Oc1c(I)cc(I)cc1C(=O)Nc1ccc(Cl)cc1 | 10.1 | 216.8* | . | -4.6 | .
O=C(Nc1nc2c(Cl)cccc2s1)c1ccc([N+](=O)[O-])o1 | 19.3 | 2.4 | 100.4* | -2.3 | 99.9*
CC(=O)Nc1c(Br)cc2c(c1Br)C(=O)c1ccccc1-2 | . | -1.6 | . | -8.4 | .
COCCN1C(=O)NC(c2cccs2)C(C(C)=O)=C1C (centres undefined) | . | . | -11.2 | . | -2.9
COc1ccc(C=NNC(=O)c2cc3c(ccc4ccccc43)o2)cc1O | . | . | -9.5 | . | 3.2
CC=CC(C)=CC(C)C(=O)CC(O)CC1CC(=O)NC(=O)C1 (centres undefined) | . | . | . | 45.5* | .
CN(C)/N=C/c1ccc([N+](=O)[O-])cc1[N+](=O)[O-] | 3.9 | 30.8* | . | -15.4 | .
Cc1[nH][nH]c(=O)c1C(c1c(C)[nH][nH]c1=O)c1cn(Cc2ccc(Cl)c(Cl)c2)c2ccccc12 | -1.6 | 1.1 | 88.0* | -9.9 | 36.4
O=C(NN=Cc1cc2ccccc2nc1Cl)/C(=C/c1cccs1)NC(=O)c1ccccc1 | . | . | -10.7 | . | 2.3
COC(C(=O)NN=C(C)c1ccc(C(C)(C)C)cc1)c1ccccc1 (centres undefined) | . | . | 28.0 | . | 2.9
CCOC(=O)C1C2COc3ccc(Cl)cc3C2N2C(=O)CN(Cc3ccc(Cl)cc3)C(=O)[C@@]12C (some centres undefined) | . | . | 5.5 | . | 1.2
CC1Oc2cc3c(-c4c(O)cc(O)c5c(O)c6c(cc45)OC(C)C(C)C6=O)c(O)cc(O)c3c(O)c2C(=O)C1C (centres undefined) | 13.3 | 76.5* | 97.6* | . | 98.2*
O=C(NCc1ccc(OC(F)(F)F)cc1)C1CC(c2ccccc2C(F)(F)F)=NO1 (centres undefined) | 22.5 | 38.2* | 6.6 | -3.7 | 1.4
O=C(CSc1ccc(-c2ccccn2)nn1)c1ccccc1 | 6.3 | 401.3* | 6.1 | 1.2 | 7.2
NC(=O)C1CCCNc2c(F)cc([N+](=O)[O-])cc2C(=O)NC(CO)C(=O)NCC(=O)N1 (centres undefined) | . | . | -10.7 | . | -0.9
COc1ccc(N2CCN(C3CCCN(S(=O)(=O)c4ccc(C)cc4C)C3)CC2)cc1 (centres undefined) | 56.7* | -0.8 | 3.3 | 3.0 | 0.6
O=C(NN=Cc1cccc(Oc2ccccc2)c1)c1ccccc1Br | . | . | 99.0* | . | -2.9
Cc1cc(C)cc(NC(=O)c2ccc(Cn3nc(C)c(Cl)c3C)o2)c1 | 13.3 | 1.6 | -21.4 | 14.7 | -2.1
CC=CC1=CC(=O)CC(c2ccc(Cl)cc2)C1 (centres undefined) | . | . | 3.2 | . | 2.9
CN(C(=O)c1cccc(NC(=O)Cc2ccc(NC(=O)C3CCN(S(=O)(=O)c4cccc([N+](=O)[O-])c4)CC3)cc2)c1)C1CCCC1 | . | 120.0* | 1.5 | -12.8 | 3.6
CC(NC(=O)c1ccc(F)cc1)c1ccc2c(c1)CCCC2 (centres undefined) | 14.0 | 0.2 | -15.7 | 6.8 | -9.6
SMILES | DUSP3 inh | PfHsp40 rescue | Sa ugtP lethal | PrPC surface inh | RN4220 kill
O=C(O)C1=CC(C2CCCCC2)CC(OCc2ccc(CO)cc2)O1 (centres undefined) | . | . | 2.5 | . | 10.0
CN(C)C=C1Oc2ccc3ccccc3c2C1=O | . | . | 0.0 | . | 3.1
S=C(Nc1cccc(Cl)c1)Nc1cccc2cnccc12 | 50.8* | 31.4* | -27.5 | . | -10.7
O=C(Oc1cc2oc(=O)cc(-c3ccccc3)c2cc1Cl)C1CCCCC1 | 17.3 | 68.0* | -5.7 | -0.9 | -5.0
CC(C)C(CSc1ccccc1)N1CCN(Cc2ccccc2)CCC1=O (centres undefined) | . | . | -6.6 | . | 1.2
O=c1c2ccccc2nc(/C=C/c2ccccc2F)n1-c1ccccc1O | 37.7 | 4.6 | 98.7* | 4.4 | 97.9*
Cc1ccc(S(=O)(=O)N(CCCO)CC(O)CON=C2c3ccccc3-c3ccccc32)cc1 (centres undefined) | -10.5 | 28.9* | -12.9 | 6.3 | 2.3
CCOc1cc(C=NNC(=O)C(=O)NCCCOC(C)C)cc(Br)c1O | . | . | -1.0 | . | 0.7
CCOC(=O)N1CCN(S(=O)(=O)c2ccc(NC(C)=O)cc2)CC1 | 52.0* | -0.4 | 6.3 | 1.6 | -0.2
NC(N)=NS(=O)(=O)c1ccc(NC(=S)NC(=O)Cc2ccc(Cl)cc2)cc1 | 4.1 | 0.7 | 88.4* | -0.2 | 3.8
COC(=O)c1ccc(C2C(C(=O)c3cc4ccccc4o3)=C(O)C(=O)N2c2cc(C)on2)cc1 (centres undefined) | 1.1 | 2.2 | . | 3.5 | .
CCC1CCCCN1CCCNC(=O)c1cn(CC)c2ccc(S(=O)(=O)N(C)C3CCCCC3)cc2c1=O (centres undefined) | 51.2* | -1.1 | -4.6 | -15.9 | -1.4
COc1ccc(N(CC(=O)N2CCc3ccccc32)S(=O)(=O)c2c(C)nn(C)c2C)cc1 | 23.2 | 0.1 | 7.6 | -1.9 | 6.0
Cc1cnc(C(=O)OCc2ccc(COC(=O)c3cnc(C)cn3)cc2)cn1 | 16.9 | 0.5 | 0.9 | 1.2 | -6.8
C(=Cc1ccccc1)CSc1nnc(-c2ccccn2)n1Cc1ccco1 | . | . | -7.6 | . | 9.8
O=S1(=O)C=C(Sc2nc3ccccc3s2)c2ccccc21 | -14.9 | . | 90.6* | . | 54.1
COC(=O)C1=C(c2ccc(F)cc2F)CC2CCC1N2C(=O)N1CCCCC1 (centres undefined) | . | . | 6.1 | . | 8.0
CC1CN(c2ccc([N+](=O)[O-])c(NCCOc3ccccc3)c2)CC(C)N1 (centres undefined) | 51.5* | -0.1 | -11.7 | -17.3 | -10.3
COc1ccc(-n2c(SCC(=O)N(C)c3ccccc3)nc3c([nH]c4ccccc43)c2=O)cc1OC | -2.1 | -0.3 | -3.8 | 8.8 | 6.6
O=C(CNC(=O)c1ccc(Cl)cc1)Nc1ccc(Br)cc1C(=O)c1ccccc1 | 5.7 | 11.8 | -19.3 | 5.4 | 2.3
COc1ccc2nc(SCC(=O)NC3CCCCC3)[nH]c2c1 | 57.5* | -0.1 | 3.7 | 1.7 | 0.6
O=[N+]([O-])c1ccc(Cl)c(C=NN2CCN(Cc3ccc(Cl)cc3)CC2)c1 | . | . | -5.9 | . | 5.4
CN(C)CCCNS(=O)(=O)c1ccc(-n2nnc3ccccc32)c([N+](=O)[O-])c1 | 58.5* | -1.3 | 11.1 | -45.7 | 2.9
Cc1cccc(CCNC(=O)CN(C)S(=O)(=O)c2cnc[nH]2)c1 | 1.3 | 70.3* | 0.5 | 1.2 | 0.8
O=C(NC(=S)Nc1ccc(Oc2ccc(Cl)cc2)cc1)c1ccccc1 | 35.1 | 4.9 | 85.8* | 0.5 | -15.5
SMILES | DUSP3 inh | PfHsp40 rescue | Sa ugtP lethal | PrPC surface inh | RN4220 kill
COc1ccc(C(C)=NNC(=O)CNC(=O)c2cccs2)cc1 | . | . | 20.8 | . | 1.2
O=C(c1ccccc1)c1ccc(OCC(O)CNCc2ccc(Cl)cc2)cc1 (centres undefined) | -14.3 | 2.7 | -10.6 | -4.9 | -6.6
COc1cc2c(cc1/C=C/[N+](=O)[O-])OCO2 | 8.5 | 241.9* | 6.8 | -2.1 | 0.2
N#CC(=NNc1cccc(Cl)c1)C(=O)c1ccccc1 | . | . | 100.0* | . | 100.1*
S=c1[nH]nc(-c2ccccn2)n1N=Cc1cccc(Cl)c1 | . | . | 2.3 | . | 3.9
COc1ccccc1OC(C)C(=O)Nc1nc(-c2ccc(S(=O)(=O)N3CCOCC3)cc2)cs1 (centres undefined) | 32.6 | -1.0 | -12.6 | 7.2 | 19.8
